Experimental data taken from PubChem BioAssay AID624305 (National Center for Advancing Translational Sciences (NCATS), 2012).
Results filed as inconclusive are left out. Where a call stands in place of a potency, no number is given. Activity calls are given as the source filed them. Calls follow the shape of the dose curve; as a rule, active = well fitted activation curve with a large enough effect; inconclusive = small, poorly fitted or top-dose-only effect; inactive = no such curve, though single readings can be large or run the other way.

Experiment: qHTS assay for re-activators of p53 using a Luc reporter: Hit Validation; also: nearly all actives have a fitted effect of over 75% in size
Conditions: p53-responsive luciferase reporter cells, luminescence, H1299 line expressing heat-sensitive Ala138Val p53; series mostly up to 46.1 µM
Procedure, shortened: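 Hit confirmation with a 1:5 dilution series, at 37 deg C for 24 hrs, in H1299 cells co-expressing temperature-sensitive p53-A138V and p53-responsive luciferase. Nocodazole served as control; luminescence read after 10 min with detection reagent.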
Potency is read from the fitted curve at half-maximal effect.

SMILES	Potency	activation
CCCC(=O)NC(c1cccs1)c1cc([N+](=O)[O-])c2cccnc2c1O (stereo not drawn)	inactive	–
O=C(NNC1=C(C(=O)C(F)(F)F)CCC1)c1cccc(O)c1	inactive	–
COc1cccc(NC(=O)CCN2CCOCC2)c1	inactive	–
Cc1ccc2cc(C#N)c(NCc3ccco3)nc2c1	inactive	–
Cc1cccc(NC(=O)c2oc3c(c2C)C(=O)CC(C)(C)C3)n1	inactive	–
CCc1ccc2[nH]c(=O)c(CN(CCN3CCCC3)C(=O)NC3CCCCC3)cc2c1	inactive	–
COc1ccc(/C(C)=N/Nc2nccnc2Cl)cc1	16400 nM (active)	–
Cc1noc(C)c1C(=O)Nc1nc(-c2ccc(F)cc2)cs1	–	-25% [at 9.22 µM] (inactive)
COc1ccc(-c2nsc3c(N4CCCC4)ncnc23)cc1	92 nM (active)	–
C/C(=N\N=c1/scc(C)n1Cc1ccco1)c1cccc([N+](=O)[O-])c1	inactive	–
Cc1ccn2c(c1)nc(=S)n2C(=O)c1ccccc1	731 nM (active)	–
CCCCn1c(SCC(=O)N2CCCC2=O)nc2cc(S(N)(=O)=O)ccc21	inactive	–
C/C(=C\C(=O)c1ccccc1)Nc1ccc2c(c1)OCO2	2910 nM (active)	–
Fc1cccc2sc(Nc3nnc(-c4ccco4)o3)nc12	11600 nM (active)	–
O=C(NCc1ccco1)c1noc2c1CCCC2	inactive	–
C=CCOc1c(Br)cc(CNCCCN2CCOCC2)cc1OC	inactive	–
CCCCCCC[C@@H](C/C=C/CCC(=O)N(C)C/C(=C/Cl)C/C(=C\C(=O)N1CC(OC)=CC1=O)OC)OC	5800 nM (active)	–
COc1ccc(N2CCN(CCCNC(=O)C3(S(=O)(=O)c4ccc(Cl)cc4)CC3)CC2)cc1	inactive	–
Cc1cc(Oc2ccccc2)nc(-c2ccccc2O)n1	inactive	–

SMILES	Potency	activation
O=C(N/N=C\c1cc(Cl)ccc1O)c1ccc(S(=O)(=O)N2CCCCC2)cc1	inactive	–
CCOc1ccc(-n2c(SCc3nc(-c4cccs4)no3)nnc2-c2ccncc2)cc1	inactive	–
Cc1cc(NC(=O)c2ccco2)sc1C	18400 nM (active)	–
CC(C)(C)NC(=O)C(c1ccc(Cl)cc1)N(CCO)C(=O)c1snc(C(N)=O)c1N (stereo not drawn)	inactive	–
O=C(Cn1cc2c(n1)CCCCC2)NC1CCCCCC1	inactive	–
Clc1ccc(OCc2cc(-c3ccccc3)no2)c(Cl)c1	1160 nM (active)	–
Cc1cc(C(c2nnnn2Cc2ccccc2)N2CCOCC2)c(C)n1-c1ccc2c(c1)OCO2 (stereo not drawn)	inactive	–
N#C/C(=C\c1ccc(OCc2ccc(Br)cc2)cc1)C(=O)Nc1cccc(C(=O)O)c1	2910 nM (active)	–
Cc1cc(C)c2nc(NNC(=O)c3ccc(S(=O)(=O)N4CCc5ccccc5C4)cc3)sc2c1	inactive	–
CC(C)/C=C1\CC/C(=C\c2ccc(N(C)C)cc2)C1=O	2910 nM (active)	–
Cc1cc(=O)[nH]c(N/N=C/c2ccccn2)n1	13000 nM (active)	–
O=C(O)CCCC(=O)NCCc1ccncc1	inactive	–
COc1ccnc(CSC(N)=Nc2ccccc2OC)c1	inactive	–
COc1cccc(-c2cn3nc4c(nc3n2)CCCC4)c1	116 nM (active)	–
O=C(COC(=O)c1cc2ccccc2oc1=O)Nc1cccc(S(=O)(=O)N2CCCCCC2)c1	inactive	–
CC(C)CNC(=S)Nc1ccc(Oc2ccccc2)cc1	inactive	–
CC(Sc1nc(N)cc(=O)[nH]1)C(=O)NNC(=O)c1cccc(Cl)c1 (stereo not drawn)	inactive	–
COc1ccccc1NC(CC(=O)c1ccccc1)C(=O)OCC(=O)c1ccc(C)c(C)c1 (stereo not drawn)	291 nM (active)	–
Cc1cc(/C=C2/C(=O)NN(c3ccccc3)C2=O)c(C)n1-c1cccc(O)c1	10300 nM (active)	–
